The list is not random: actives were taken first. Their share in the collection is about 1.4%.
MsrA inh: bovine MsrA enzyme inhibitors, primary screen, biochemical, absorbance, HTS. purified bovine MsrA, absorbance read-out. hit rate 0.75% among 360,000. AID 651718, 2012. inhibition, % at 15.5 µM; in the data active = inhibition above about 4.5%;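 also: 0% = vehicle wells with enzyme and 100% = reference inhibitor wells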
p-CIP stab down: p/CIP-EGFP fusion destabilizers, primary screen, fluorescence, F442A cells | decrease of EGFP signal, % at 10 µM | hit rate 0.01% among 290,000 | Q05BA5 | 16 h;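 active = EGFP signal decrease of at least 30% at 10 µM or well 3 SD below plate mean, unless failing retest; inactive = the rest, including hits failing retest or dose response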
Target sequence (Q05BA5 1-1403): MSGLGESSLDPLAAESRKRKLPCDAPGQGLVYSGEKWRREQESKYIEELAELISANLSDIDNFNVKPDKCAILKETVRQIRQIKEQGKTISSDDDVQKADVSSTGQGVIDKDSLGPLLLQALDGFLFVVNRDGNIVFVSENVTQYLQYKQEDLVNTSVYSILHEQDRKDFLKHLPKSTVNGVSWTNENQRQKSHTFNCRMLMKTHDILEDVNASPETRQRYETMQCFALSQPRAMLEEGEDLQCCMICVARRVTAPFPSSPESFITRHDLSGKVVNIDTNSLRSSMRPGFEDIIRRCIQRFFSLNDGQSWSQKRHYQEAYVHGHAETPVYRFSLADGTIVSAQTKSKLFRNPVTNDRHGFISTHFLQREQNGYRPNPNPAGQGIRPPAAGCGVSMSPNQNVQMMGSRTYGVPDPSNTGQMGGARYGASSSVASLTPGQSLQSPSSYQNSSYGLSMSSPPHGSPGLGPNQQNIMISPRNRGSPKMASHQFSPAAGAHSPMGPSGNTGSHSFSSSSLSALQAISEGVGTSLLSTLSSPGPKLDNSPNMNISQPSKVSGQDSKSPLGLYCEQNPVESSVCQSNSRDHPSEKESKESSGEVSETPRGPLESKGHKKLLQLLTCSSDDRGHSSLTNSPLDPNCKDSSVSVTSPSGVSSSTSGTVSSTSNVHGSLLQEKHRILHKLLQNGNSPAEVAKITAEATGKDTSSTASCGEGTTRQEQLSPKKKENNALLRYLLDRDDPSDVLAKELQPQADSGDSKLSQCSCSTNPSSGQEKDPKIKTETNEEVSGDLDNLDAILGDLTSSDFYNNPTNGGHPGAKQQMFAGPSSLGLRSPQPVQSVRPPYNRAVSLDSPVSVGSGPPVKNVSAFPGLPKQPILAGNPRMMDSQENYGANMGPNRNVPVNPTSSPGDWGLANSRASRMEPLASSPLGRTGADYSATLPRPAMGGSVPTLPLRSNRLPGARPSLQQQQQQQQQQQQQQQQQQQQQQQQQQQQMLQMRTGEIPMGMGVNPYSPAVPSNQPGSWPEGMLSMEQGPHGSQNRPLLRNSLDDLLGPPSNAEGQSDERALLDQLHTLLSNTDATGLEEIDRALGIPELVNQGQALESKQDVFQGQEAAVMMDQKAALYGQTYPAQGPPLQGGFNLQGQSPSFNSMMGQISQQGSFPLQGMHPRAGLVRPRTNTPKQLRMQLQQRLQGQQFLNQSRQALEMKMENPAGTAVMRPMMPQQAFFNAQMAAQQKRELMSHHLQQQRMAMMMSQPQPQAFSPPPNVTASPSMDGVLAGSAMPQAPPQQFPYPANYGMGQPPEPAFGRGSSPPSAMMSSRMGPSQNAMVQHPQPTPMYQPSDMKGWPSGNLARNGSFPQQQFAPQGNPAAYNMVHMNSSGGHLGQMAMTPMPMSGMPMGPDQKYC
bovine MsrA act: bovine MsrA enzyme activators, primary screen, biochemical, absorbance, HTS; Methionine sulfoxide reductase A (Bos taurus); activation, % at 10.6 µM; hit rate 0.3% among 360,000; purified bovine MsrA, absorbance read-out; in the data active = activation above about 7.5%;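 also: 0% = vehicle and 100% = reference activator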
14-3-3 Bad PPI: inhibitors of 14-3-3 zeta/Bad binding, primary screen, biochemical, TR-FRET, bovine 14-3-3 zeta; 14-3-3 protein zeta/delta (Bos taurus), P63103; TR-FRET 14-3-3zeta/Dy647-pBad peptide displacement, 1 h; inhibition, % at 21.7 µM; hit rate 0.71% among 220,000;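 active = inhibition above about 70%, limit read from the data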;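 also: 0% = full 14-3-3 plus peptide FRET controls and 100% = background without 14-3-3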
* hit, by the source's call; . = no result shown; [ ] = remark or other dose.

SMILES	MsrA inh	p-CIP stab down	bovine MsrA act	14-3-3 Bad PPI
COc1ccc(S(=O)(=O)N=C2C=C(C)C(=O)C(C)=C2)cc1	-0.7	-3.8	-1.3	71.6*
Nc1csnc1C(=O)O	0.3	-4.7	-2.2	77.8*
Cn1nc(-c2ccccc2)c2cc(C(=O)O)sc21	0.4	-2.1	-1.1	-0.1
COC(=O)N1Cc2ccnnc2CC1c1ccccc1-c1ccccc1 (stereo not drawn)	-0.3	.	.	.
O=C(N=Nc1c(O)[nH]c2ccccc12)c1cc(NS(=O)(=O)c2cccs2)cc(NS(=O)(=O)c2cccs2)c1	0.2	1.1	-2.1	80.0*
Fc1ccc(Cn2nnnc2CN2CCN(C3CCCC3)CC2)cc1	-0.5	-9.5	2.8	78.0*
Cc1cc(C)cc(N2CC(O)=C(c3nc4ccccc4c(=O)[nH]3)C2=N)c1	-1.3	-9.0	-1.3	76.8*
O=C(c1ccco1)N1N=C(c2cccs2)CC1c1ccccc1O (stereo not drawn)	5.9*	-16.1	-5.2	.
COC(=O)N1C[C@H](O)[C@H](O)C[C@@H]1c1ccccc1Br	-0.9	.	.	.
C[C@H](CO)N1C[C@H](C)[C@@H](CN(C)CC2CC2)Oc2c(NC(=O)Cc3ccccc3)cccc2C1=O	0.7	.	-7.6	.
Fc1cccc(NCc2ccoc2)c1	-0.7	-7.8	-2.8	82.5*
Cc1ccc(-n2cc(C(=O)c3ccc(N4CCN(C)CC4)cc3)nn2)cc1Cl	0.4	-1.0	-2.7	17.4
CSc1nnc(-c2cc3c(-c4ccccc4)nn(C)c3s2)n1C	-0.6	-8.2	-10.3	88.6*
CCc1cc2cc3c(cc2nc1SCC(=O)Nc1cc(C)on1)OCO3	-1.1	-16.4	0.3	82.4*
CC(=O)N(C1=C(O)c2ccccc2C(=O)C1=O)C1CCCCC1	1.8	9.8	-5.1	59.4
Cc1cccc(OCCCN2CCC(C(O)(c3ccccc3)c3ccccc3)CC2)c1	0.8	.	.	.
Cc1nc2c(c(=O)c3ccccc3n2C)c(=O)n1C1CCCC1	0.3	.	.	.
CNC(=O)C(=O)NCC1OCCCN1S(=O)(=O)c1ccc(F)cc1C (stereo not drawn)	-0.1	1.4	-5.8	.
Cc1ccc(NC(=O)/C(C#N)=C/c2cccs2)c(C)c1	1.1	-27.2	2.2	-2.2
COCCN1C(=O)[C@H]2C[C@@]13O[C@H](c1ccccn1)N=C3CC1c3ccccc3C[C@@]12C (stereo partly drawn)	0.9	.	.	.
Cc1ccc(NC(=O)NC(=O)CN2C(=O)NC3(CCCCCCC3)C2=O)c(C)c1	-0.7	-0.4	-0.1	71.4*
CC1CN(c2nn3c(=O)c4ccccc4nc3c3ccccc23)CC(C)O1 (stereo not drawn)	0.8	1.5	9.7*	20.2
COc1cccc(N=c2oc3c(C)ncc(CO)c3cc2C(=O)Nc2ccccc2OC)c1	.	-7.0	.	91.4*[fluorescence artefact?]
O=C(Cn1c2ccc(F)cc2c2nc3n(c(=O)c21)CCS3)Nc1ccccc1C(F)(F)F	0.1	14.9	-2.9	81.1*
Nc1ccc(Cl)c(-c2nc3ncccc3o2)c1	0.2	-10.3	-1.2	8.5
SMILES	MsrA inh	p-CIP stab down	bovine MsrA act	14-3-3 Bad PPI
Cc1cccc(N2CCN(Cc3ccoc3)CC2)c1C	1.1	-6.6	-1.6	73.7*
Cc1ccccc1OCC(=O)NCCC1=CCCCC1	-0.3	-14.9	-0.1	82.5*
O=C(CN1CCc2ccccc2C1)Nc1cccc(S(=O)(=O)N2CCCC2)c1	0.2	4.4	-2.3	80.1*
O=C(Oc1ccc(=O)n(-c2ccccc2)n1)c1ccc(Cl)cc1	0.4	9.9	2.4	47.9
CCNc1nc(NCC)nc(N/N=C/c2ccc(OC)cc2)n1	0.7	8.4	-5.2	1.7
COC(=O)[C@]12C[C@H](CC(=O)NCc3ccc(C)o3)C(=O)N(Cc3ccccc3)C1=C[C@H](C1CCCC1)O[C@@H]2C	0.7	.	.	.
O=C(N[C@@H](Cc1cccnc1)C(=O)N1CCC[C@H]1C(=O)NCc1ccccc1)c1ccc(Cl)cc1Cl	0.0	.	.	.
Cn1c(-c2ccc(F)cc2)cnc1NCc1ccc(F)cc1	1.0	0.1	-1.3	80.2*
Nc1[nH]c(C(=O)c2ccccc2)c(-c2cccc(C(F)(F)F)c2)c1C(=O)NCCc1c[nH]c2ccccc12	0.2	.	.	.
COc1cc(NC(=O)CN2CCN(Cc3ccc4c(c3)OCO4)CC2)cc(OC)c1	-1.1	-5.9	-4.2	82.5*
CCCCCCCCN1C(=O)[C@@H](CC(=O)N2CCN(C(=O)c3ccco3)CC2)C[C@@]2(C(=O)OC)C1=C[C@H](C(C)(C)C)O[C@@H]2C	-0.5	.	.	.
CCOC(=O)C1=C(COC(=O)c2ccc([N+](=O)[O-])s2)NC(=O)NC1C (stereo not drawn)	3.4	.	19.1*	.
O=C(O)C1Nc2c(O)cccc2C2C=CCC12 (stereo not drawn)	0.1	5.3	-4.6	82.8*[fluorescence artefact?]
Cc1cc(/C(N)=N/OC(=O)c2ccc(Cl)cc2)no1	-0.6	-16.5	-2.0	70.1*
CCN(CC)Cc1c(O)ccc2cc(-c3nc4ccccc4n3C)c(=O)oc12	2.0	1.9	-1.0	.
O=C(O)C1CCCCC1C(=O)NCCc1ccncc1 (stereo not drawn)	-0.5	2.0	3.2	72.3*
CC(C)C(O)(C#CCN1CCCC1)c1ccccc1 (stereo not drawn)	1.4	-3.8	-3.8	51.5
CN(C)c1ncc(C2=C(Cl)C(=O)C(N3CCCC3)=C(Cl)C2=O)s1	4.2	.	-13.9	78.5*[fluorescence artefact?]
COc1ccc(-c2coc3c(C(=O)NCC4CCOCC4)cccc23)c(C)c1	1.6	.	-9.0	.
Nc1[nH]c(C(=O)c2ccccc2)c(-c2ccccc2Cl)c1C(=O)NCCc1c[nH]c2ccccc12	0.2	.	.	.
COc1cc(N2C[C@@]3(O)CC[C@@H](O)[C@@H](OC)[C@@H]3[C@@](C)(O)[C@@H]2CC=C(C)C)cc(OC)c1OC	0.9	.	.	.
O=C(/C=C/c1ccco1)NCC1COc2ccccc2O1 (stereo not drawn)	0.5	-49.2	-5.0	7.0
COc1ccc(C(=O)NCC2CCN(C(=O)C(=O)c3cc4ccccc4o3)CC2)c(OC)c1	1.7	.	.	.
COC(=O)c1cc2c(c3c4cc(OC)ccc4n(S(=O)(=O)c4ccc(OC)cc4)c13)C(=O)N(Cc1ccccc1OC)C2	0.9	.	.	.
COc1ccc(C(=O)Nc2ccccc2-c2nnn(CC(=O)Nc3ccc4c(c3)OCCO4)n2)cc1	0.4	-3.2	8.5*	42.6
Cn1c(SCc2ccccc2)nc(C(F)(F)F)cc1=O	-0.7	-9.7	-1.9	-11.6
CCN1C(=O)/C(=C\c2nc3ccccc3c(=O)n2-c2ccccc2)c2ccccc21	0.7	1.1	-1.5	78.4*[fluorescence artefact?]
Cc1c(CC(=O)NCC(=O)NCC(=O)O)c(=O)oc2cc3c(cc12)CCC(C)(C)O3	2.9	-0.3	-2.2	.
CCOC(=O)CC1C(=O)NCCN1C(=O)Nc1ccc(Cl)cc1 (stereo not drawn)	-1.4	0.8	-2.4	73.3*[fluorescence artefact?]
CCC1C(=O)CC(c2ccco2)NC1c1ccco1 (stereo not drawn)	0.0	3.8	-1.2	35.0

Compound activity from PubChem BioAssay.
